RGS12 GoLoco inh: RGS12 GoLoco-Gai1 interaction inhibition; P63096; Gai1:RGS12 GoLoco peptide FP, rhodamine, 10 min; Potency, µM (top dose mostly 61.6 µM), actives largely listed as inhibitors; 0.44% of 230,000 active; AID 880; active = well fitted inhibition curve with a large enough effect, not every such curve was filed as active; inactive = no such curve, though single readings can be large or run the other way; note: nearly all actives have a fitted effect of over 30% in size
RECQ1 inh-1: RECQ1 (human) helicase inhibition. AID 2549. RECQ1 DNA unwinding, red fluorescence kinetic read. Potency, µM (doses to about 57.3 µM), most hits filed as inhibitors. 0.54% of 240,000 active. P46063; note: nearly all actives have a fitted effect of over 30% in size
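RECQ1T1 50 nM; forked duplex (20 bp + 30-nt ss tails) 200 nM, ATP 2 mM final; pH 8.0, 2 mM MgCl2, 2.5 ug/ml poly(dI-dC); 15 min compound preincubation; discontinuous kinetic read over 2 h at RT.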
BLM helicase inh: inhibitors of human Bloom syndrome helicase BLM. recombinant BLM DNA unwinding, fluorescence dequenching. 0.2% of 350,000 active. Potency, µM (top dose mostly 56.1 µM), usual class: inhibitors. P54132; note: nearly all actives have a fitted effect of over 35% in size
TR SRC2 fluor cs: alters Texas Red total fluorescence, flagging assay interference. TRb/SRC2 Texas Red total fluorescence interference. Potency, µM (highest dose often 106 µM). 0.29% of 280,000 active; active = well fitted curve in either direction with a large enough effect; inconclusive = small, poorly fitted or top-dose-only effect
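Flags fluorescent or light-absorbing compounds by total fluorescence, S + 2P, at 555 nm excitation and 632 nm emission. Mixture: 20 nM Texas Red SRC2 peptide, 0.6 uM human TRb LBD, 1 uM T3, 5% DMSO; compound exposure 5 h at ambient temperature.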
APE1 inh-1: blocks human APE1 abasic DNA cleavage; 0.35% of 350,000 active; AID 2517; recombinant APE1, TAMRA/BHQ-2 abasic DNA cleavage fluorescence; P27695; Potency, µM (top dose mostly 65.8 µM), usual class: inhibitors; note: nearly all actives have a fitted effect of over 55% in size
Target sequence (P27695 whole entry, looked up): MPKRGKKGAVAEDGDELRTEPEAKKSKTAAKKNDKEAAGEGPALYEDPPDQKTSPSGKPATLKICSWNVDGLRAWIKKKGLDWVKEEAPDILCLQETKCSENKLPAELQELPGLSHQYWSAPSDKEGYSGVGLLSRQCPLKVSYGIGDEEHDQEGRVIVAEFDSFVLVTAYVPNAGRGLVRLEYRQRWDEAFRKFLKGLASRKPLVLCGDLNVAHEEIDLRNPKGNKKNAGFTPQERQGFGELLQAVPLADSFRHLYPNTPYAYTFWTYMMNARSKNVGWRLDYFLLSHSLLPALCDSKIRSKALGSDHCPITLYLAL
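APE1 at 0.75 nM preincubated 15 min at room temperature with compound. Reaction then started with 50 nM double-stranded THF-abasic substrate labelled with TAMRA/BHQ-2, and 525/598 nm fluorescence read kinetically. Activity taken as third-minus-first read difference, normalized to DMSO and NSC13755 controls.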
TRb-SRC2 inh: TRbeta-SRC2 interaction inhibition | P10828 | AID 1469 | TRbeta-SRC2 peptide binding, fluorescence polarization; receptor liganded with 1 µM T3 | Potency, µM (top dose mostly 106 µM), hits mostly inhibitors | 0.065% of 280,000 active; note: nearly all actives have a fitted effect of over 50% in size
Target sequence (P10828 whole entry, looked up): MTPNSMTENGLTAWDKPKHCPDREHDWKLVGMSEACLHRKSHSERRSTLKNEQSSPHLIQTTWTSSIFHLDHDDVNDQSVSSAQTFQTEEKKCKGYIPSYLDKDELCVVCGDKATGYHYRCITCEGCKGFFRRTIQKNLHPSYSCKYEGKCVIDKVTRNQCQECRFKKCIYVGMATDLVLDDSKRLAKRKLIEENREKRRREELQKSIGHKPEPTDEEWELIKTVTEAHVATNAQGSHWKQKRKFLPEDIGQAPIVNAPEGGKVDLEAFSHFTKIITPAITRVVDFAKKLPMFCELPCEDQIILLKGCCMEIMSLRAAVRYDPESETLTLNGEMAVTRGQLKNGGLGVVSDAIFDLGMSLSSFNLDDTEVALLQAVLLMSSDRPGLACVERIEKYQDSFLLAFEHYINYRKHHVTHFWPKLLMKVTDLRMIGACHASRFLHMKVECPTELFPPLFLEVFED
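Polarization signal, normalized between peptide-alone and full complex controls, measured compound effects on T3-liganded human TRb LBD (0.6 uM) binding 20 nM Texas Red SRC2 peptide after 5 hr.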
APE1 dye cs: displaces fluorescent dye from DNA, flagging APE1 artifacts | Potency, µM (series often up to 28.5 µM), actives largely listed as inhibitors | shares compounds with APE1 inh-1 | DNA fluorescent dye displacement counterscreen, fluorescence | 7% of 480 active;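 note: loss of thiazole orange fluorescence as the dye is displaced from duplex DNA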
Endo IV inh: counter-screen for APE1 inhibitors: inhibitors of E. coli endonuclease IV; 4% of 560 active; E. coli Endo IV, fluorogenic AP-site DNA cleavage; shares compounds with APE1 inh-1; Potency, µM (highest dose often 27.1 µM), most hits filed as inhibitors
APE1 inh-2: APE1 (human) endonuclease inhibition, confirmation; shares compounds with APE1 inh-1; purified APE1, fluorogenic abasic-site DNA cleavage; Potency, µM (series often up to 57.1 µM), most hits filed as inhibitors; 44% of 750 active; AID 2572; note: nearly all actives have a fitted effect of over 30% in size
APE1 FP: displaces DNA from human APE1 in FP assay. shares compounds with APE1 inh-1. APE1 binding to TAMRA-labelled double-stranded DNA, fluorescence polarization displacement. Potency, µM (titrated, usually from 28.5 µM), hits mostly inhibitors. 7% of 480 active. AID 2573
RECQ1 inh conf: confirmation of human RECQ1 helicase inhibitors | shares compounds with RECQ1 inh-1 | RECQ1 helicase DNA unwinding, fluorescence | Potency, µM (series often up to 229 µM), most hits filed as inhibitors | 28% of 610 active | AID 2708; note: nearly all actives have a fitted effect of over 45% in size
RECQ1 ADP FP: displaces ADP in a fluorescence polarization counter-screen for RECQ1 hits; shares compounds with RECQ1 inh-1; ADP fluorescence polarization displacement counterscreen; Potency, µM (titrated, usually from 228 µM), hits mostly inhibitors; 27% of 530 active; AID 2711; note: nearly all actives have a fitted effect of over 45% in size
RECQ1 inh-2: confirmation of human RECQ1 helicase inhibitors. shares compounds with RECQ1 inh-1. recombinant RECQ1 DNA unwinding, red fluorescence. Potency, µM (titrated, usually from 119 µM), actives largely listed as inhibitors. 15% of 1,100 active; note: nearly all actives have a fitted effect of over 50% in size
Each line names hits and unclear results; the compound was inactive in the other large screens (follow-up assays come after a bar, where shown); [ ] = remark or other dose. A selection: hits, their analogues and other compounds. The true share with any hit is near 0.9%. Unless noted, calls come from the whole dose curve; as a rule, active = well fitted curve in the direction sought with a large enough effect; inconclusive = small, poorly fitted or top-dose-only effect, or another doubt; inactive = no such curve, though single readings can be large; an effect the other way counts as inactive or inconclusive.

O=C1CC(=O)N(Cc2ccco2)C(=S)N1	RECQ1 inh-1 11µM, BLM helicase inh inconclusive, APE1 inh-1 11µM, TRb-SRC2 inh inconclusive | APE1 dye cs inactive | Endo IV inh inactive | APE1 inh-2 35µM | APE1 FP inconclusive | RECQ1 inh conf 16µM | RECQ1 ADP FP inactive
Clc1ccc(-c2csc(N/N=C/c3cccnc3)n2)c(Cl)c1	none | APE1 inh-2 inactive
COc1ccc(Cc2nnc(NC(=O)Cc3cccs3)s2)cc1OC	RECQ1 inh-1 20µM, BLM helicase inh inconclusive, TR SRC2 fluor cs inconclusive, APE1 inh-1 28.2µM | APE1 dye cs inconclusive | Endo IV inh inactive | APE1 inh-2 2µM | APE1 FP inactive | RECQ1 inh-2 inconclusive
O=C1CC(=O)N(Cc2ccco2)C(=O)N1	RECQ1 inh-1 inconclusive, APE1 inh-1 10µM | APE1 dye cs inactive | Endo IV inh inactive | APE1 inh-2 5.6µM | APE1 FP inactive | RECQ1 inh-2 inconclusive
Nc1ccc(-c2nc3ccc(-c4nc5ccc(N)cc5[nH]4)cc3[nH]2)cc1	RECQ1 inh-1 25µM, BLM helicase inh 14µM, TR SRC2 fluor cs 45µM[quencher], APE1 inh-1 inconclusive | Endo IV inh 28µM | APE1 inh-2 16µM | RECQ1 inh conf 28µM | RECQ1 ADP FP 28µM | RECQ1 inh-2 32µM
Cc1ccc(N(CC(=O)NCc2ccc(OC(C)C)cc2)S(=O)(=O)N(C)C)cc1	none (no result: RGS12 GoLoco inh, RECQ1 inh-1, APE1 inh-1)
NC1=NC(=O)/C(=C\c2ccco2)S1	RECQ1 inh-1 inconclusive, APE1 inh-1 22.4µM | APE1 dye cs inconclusive | Endo IV inh inactive | APE1 inh-2 inconclusive | APE1 FP inactive | RECQ1 inh-2 inactive
COc1cc(C(CC(=O)Nc2ccc(Br)cn2)N2Cc3ccccc3C2=O)cc(OC)c1OC (stereo unspecified)	none (no result: RGS12 GoLoco inh, RECQ1 inh-1, APE1 inh-1)
Nc1ccc(N(CCO)CCO)cc1	RGS12 GoLoco inh 8.9µM, RECQ1 inh-1 inconclusive, APE1 inh-1 20µM, TRb-SRC2 inh inconclusive | APE1 dye cs inactive | Endo IV inh inactive | APE1 inh-2 inactive | APE1 FP inactive | RECQ1 inh-2 inactive
Cc1nc(S/C(=C\c2ccc(-c3ccc(C(=O)O)c(Cl)c3)o2)C(=O)O)n[nH]1	RECQ1 inh-1 inconclusive, APE1 inh-1 22µM | APE1 inh-2 40µM | RECQ1 inh-2 45µM
O=C(c1cc(C(=O)c2ccco2)cc(C(=O)c2ccco2)c1)c1ccco1	RECQ1 inh-1 35µM, APE1 inh-1 32µM, TRb-SRC2 inh inconclusive | APE1 dye cs inactive | Endo IV inh inactive | APE1 inh-2 inconclusive | APE1 FP inactive | RECQ1 inh-2 inactive
Cc1ccc(N2C(=O)c3ccccc3C2C(=O)c2ccc(O)cc2O)cc1 (stereo unspecified)	RECQ1 inh-1 14µM, APE1 inh-1 6.3µM | APE1 dye cs inactive | Endo IV inh inactive | APE1 inh-2 inconclusive | APE1 FP inactive | RECQ1 inh conf inactive | RECQ1 ADP FP inactive | RECQ1 inh-2 inactive
O=C1C(Cl)=C(NCCN2CCOCC2)C(=O)c2ccccc21	none (no result: RGS12 GoLoco inh, RECQ1 inh-1, TR SRC2 fluor cs, TRb-SRC2 inh)
CCOC(=O)NC1(Nc2ccc(Cl)cn2)Oc2ccccc2O1	RECQ1 inh-1 22.4µM, APE1 inh-1 2.51µM | APE1 inh-2 inactive
O=C1CCCC2=C1C(c1cccs1)Nc1ccc3ncccc3c12 (stereo unspecified)	none
COc1ccc(CNC(=O)c2cc3c(=O)n(C)c4ccccc4c3n2C)c(OC)c1	none (no result: RGS12 GoLoco inh, RECQ1 inh-1, APE1 inh-1)
CCC1=NN2C(=N)/C(=C\c3cccn3-c3ccc(Cl)cc3)C(=O)N=C2S1	none
CCNc1nc(N)nc(Cl)n1	none (no result: RGS12 GoLoco inh, RECQ1 inh-1, BLM helicase inh, APE1 inh-1)
COc1ccc(Cl)cc1N=Nc1ncc[nH]1	none
Cc1cccc(NC(=O)CSc2nnc(-c3ccco3)c(-c3ccco3)n2)c1C	RECQ1 inh-1 17.8µM, BLM helicase inh 17.8µM, TR SRC2 fluor cs inconclusive, APE1 inh-1 inconclusive | APE1 dye cs inconclusive | Endo IV inh inactive | APE1 inh-2 inconclusive | APE1 FP inactive | RECQ1 inh-2 inactive
C[n+]1c(/C=C/c2ccc(O)cc2)ccc2ccccc21	none (no result: RGS12 GoLoco inh, RECQ1 inh-1, TR SRC2 fluor cs, TRb-SRC2 inh)
O=C1CCCC2=C1C(c1ccc(O)c(O)c1)Nc1ccc3ncccc3c12 (stereo unspecified)	RECQ1 inh-1 inconclusive, BLM helicase inh inconclusive, APE1 inh-1 14µM | APE1 dye cs inconclusive | Endo IV inh inactive | APE1 inh-2 inconclusive | APE1 FP inactive | RECQ1 inh-2 inconclusive
Cc1c(Cl)cccc1NC(=O)C(C)n1nnc2sc3c(c2c1=O)CCCC3 (stereo unspecified)	none (no result: RGS12 GoLoco inh, RECQ1 inh-1, APE1 inh-1)
CCCCN1C=CC(=C2C(=O)c3ccccc3C2=O)C=C1	RECQ1 inh-1 inconclusive | RECQ1 inh-2 inactive
O=C(Nc1cccc(S(=O)(=O)NC2=NCCCCC2)c1)c1cc(-c2ccco2)nc2ccccc12	RECQ1 inh-1 20µM, BLM helicase inh inconclusive, APE1 inh-1 13µM | APE1 dye cs inactive | Endo IV inh inactive | APE1 inh-2 inconclusive | APE1 FP inactive | RECQ1 inh-2 inconclusive
COC(=O)c1ccc(NS(=O)(=O)c2ccc3[nH]c4c(c3c2)CCCCC4)cc1	TR SRC2 fluor cs inconclusive (no result: RGS12 GoLoco inh, RECQ1 inh-1, APE1 inh-1)
C(=N\Nc1nc(-c2ccccc2)cs1)/c1cccnc1	none
